Screening data deposited in PubChem by several laboratories.
PostGolgi yeast – phenotypic screen on post-Golgi transport, primary screen. AID 739, 2007. hit rate 0.9% among 98,000. inhibition, % at 10 µM. post-Golgi transport phenotypic cell assay;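 also: yeast cells grown in 1536-well plates; yeast grown about 18 h at 30C before absorbance read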
CYP2C19 activ – human CYP2C19 activators, primary screen, biochemical, luminescence. Cytochrome P450 2C19 (Homo sapiens), P33261. recombinant CYP2C19, luciferin-H EGE luminescence; hits give high values; 0 = fully inhibited enzyme, 1 = untreated enzyme. activation factor at 5 µM. 96,000 tested, under 10 active. AID 1025, 2008;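 active = activation factor of at least 2 at 5 µM in the primary screen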;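 also: 0 = wells with 2.5 mM tranylcypromine and 1 = vehicle-only wells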
Target sequence (P33261 whole entry, looked up): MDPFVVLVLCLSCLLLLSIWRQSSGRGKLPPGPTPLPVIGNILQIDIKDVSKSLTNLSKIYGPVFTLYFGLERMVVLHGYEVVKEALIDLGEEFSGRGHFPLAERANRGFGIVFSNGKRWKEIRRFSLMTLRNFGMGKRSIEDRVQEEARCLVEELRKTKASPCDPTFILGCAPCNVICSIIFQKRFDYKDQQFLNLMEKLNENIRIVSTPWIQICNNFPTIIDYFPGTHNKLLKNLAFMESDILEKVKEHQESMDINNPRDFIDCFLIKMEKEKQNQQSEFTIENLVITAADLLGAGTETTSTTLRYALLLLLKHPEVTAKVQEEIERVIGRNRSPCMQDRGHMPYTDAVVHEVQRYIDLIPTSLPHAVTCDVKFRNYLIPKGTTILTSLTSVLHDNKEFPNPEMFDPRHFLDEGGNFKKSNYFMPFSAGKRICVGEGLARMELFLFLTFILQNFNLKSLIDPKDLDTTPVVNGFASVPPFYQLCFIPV
PostGolgi ctrl – growth inhibition of yeast control strain, primary screen, counter-screen for post-Golgi transport modulator project; efflux-deficient yeast background strain, growth absorbance A615, 16 h; inhibition, % at 10 µM; hit rate 5% among 98,000; AID 738, 2007
CYP2C9 inh – blockers of cytochrome P450 2C9 activity – biochemical, luminescence, ADME assay, primary screen. inhibition, % at 5 µM. AID 777, 2007. CYP2C9 Supersomes, luciferin-H conversion. hit rate 20% among 96,000. P11712;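 active = blocking of liver enzyme CYP2C9 beyond about 50% at 5 µM, limit read from the data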
CYP2C19 inh – blockers of cytochrome P450 2C19 activity – biochemical, luminescence, ADME assay, primary screen. inhibition, % at 5 µM. P33261. CYP2C19 Supersomes, luciferin-H EGE luminescence, 30 min. hit rate 21% among 96,000;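 active = CYP2C19 inhibition above a set limit at 5 µM in the primary screen, cut at about 50% in these data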;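 also: plate controls were negative control wells for no effect and 2.5 mM tranylcypromine positive control for full effect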
CYP2C9 activ – human CYP2C9 activators, primary screen, biochemical, luminescence. Cytochrome P450 2C9 (Homo sapiens), P11712. recombinant CYP2C9, luciferin-H conversion; hits give high values; factor 1 = untreated enzyme, 0 = blocked. AID 1024, 2008. hit rate 1.4% among 96,000. activation factor at 5 µM;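 active = activation factor of 2 or more for CYP2C9 at a 5 µM dose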;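 also: 0 = sulfaphenazole-blocked wells and 1 = vehicle-only wells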
The depositor's hits bear a star; . = not tested or not shown. Only some compounds are listed: those with a hit (about 32% of all), similar ones and a draw of the others. Rule as the data show it, unless noted: active = inhibition above about 30%; inactive = the rest.

SMILES	PostGolgi yeast	CYP2C19 activ	PostGolgi ctrl	CYP2C9 inh	CYP2C19 inh	CYP2C9 activ
Cn1c(NC(=O)c2ccc(Cl)cc2)c(-c2ccccn2)c(=O)c2ccccc21	-1.9	0.8	-4.0	8.7	15.9	0.9
c1ccc(Nc2ncnc3sc4c(c23)CCC4)cc1	-1.9	0.2	6.3	22.9	76.2*	0.8
N=C1C(c2nc3ccccc3c(=O)[nH]2)=C(O)CN1c1ccccc1	-5.1	0.9	-4.0	-116.4	11.9	2.2*
C=CCn1c(Cc2csc(N)n2)nnc1SCC(=O)Nc1ccccc1C(F)(F)F	0.9	0.5	14.4	45.7	53.2*	0.5
Cc1ccc(C2N(c3nccs3)C(=O)C3CCCN32)cc1 (configuration not stated)	-5.5	0.8	1.4	-5.1	22.1	1.1
COc1ccc(C2C(C(=O)N3CCCC3)c3cc(OC)c(OC)cc3C(=O)N2C)cc1 (configuration not stated)	0.9	0.9	3.3	14.1	6.1	0.9
COc1cccc2cc(C(=O)N3CCN(c4ccccc4F)CC3)c(=O)oc12	-2.8	0.6	6.5	50.7*	35.7	0.5
Cc1cc(-n2c(C)cc(C(=O)CSc3ccc4c(c3)OCCO4)c2C)no1	-8.3	0.1	21.1	31.2	89.1*	0.7
COc1ccc(C)cc1S(=O)(=O)NC1CCCCC1C (configuration not stated)	-4.9	0.1	14.5	89.4*	85.2*	0.1
O=C1/C(=C/c2ccc(N3CCOCC3)o2)SC(=Nc2ccccc2)N1CCc1c[nH]c2ccccc12	3.7	0.7	24.2	63.1*	25.8	0.4
COC(=O)/C=C/CSC1=N/C(=C/c2ccc(-n3cncn3)cc2)C(=O)N1	1.1	1	14.5	25.1	2.1	0.7
CC(C)c1ccc(NC(=O)C2CCCN(S(=O)(=O)c3cnc[nH]3)C2)cc1 (configuration not stated)	7.3	0.4	3.2	62.3*	61.6*	0.4
COC(=O)c1ccccc1NC(=O)Cn1cc(Br)cn1	-4.6	0.4	7.6	-0.1	60.0*	1
Cc1cc(Cl)ccc1NC(=S)NCCC(c1ccccc1)c1ccccc1	1.4	0.1	13.8	84.9*	88.3*	0.2
Cc1[nH]c2ccccc2c1C(=O)CSc1nc2cc(S(=O)(=O)N3CCCCC3)ccc2o1	12.4	0.4	9.4	89.9*	60.2*	0.1
CCn1cc([N+](=O)[O-])c(C(=O)Nc2ccc(Br)cn2)n1	-3.0	0.2	-2.8	28.0	81.6*	0.7
COC(=O)c1[nH]c2c(c1C)C(=O)CC(c1ccccc1)C2 (configuration not stated)	6.8	0.5	17.6	71.1*	52.7*	0.3
COc1ccc(NS(=O)(=O)c2ccc(-n3nnc4ccccc43)c([N+](=O)[O-])c2)cc1	-0.6	0.3	10.4	92.9*	73.9*	0.1
O=C(NCc1ccccc1)c1noc2c1CCCC2	3.5	1	4.3	-5.4	1.7	1.1
CCOC(=O)c1c(C)[nH]c(C(=O)CN2C(=O)NC(C)(c3ccc4ccccc4c3)C2=O)c1C (configuration not stated)	-5.0	0.7	23.9	62.3*	33.6	0.4
O=C(CSc1nn(-c2ccc(F)cc2)c(=S)s1)N1CCN(C(=O)c2ccco2)CC1	4.9	0.8	20.8	46.1	19.5	0.5
O=C(COC(=O)c1ccc(S(=O)(=O)N2CCCC2)cc1)NCc1ccccc1	25.4	0.6	-3.8	55.5*	42.4	0.4
Cc1noc(C)c1CSc1nnc(-c2c[nH]c3ccccc23)n1-c1ccc(Cl)cc1	-7.4	1.1	2.9	0.1	-7.4	1
CC(=O)C1=NN(c2ccccc2)C2(S1)S/C(=C\c1ccccc1)C(=O)N2c1ccccc1 (configuration not stated)	-7.3	1.1	0.0	58.5*	-15.0	0.4
Cc1ccc(N(CC(=O)NC2CCCCC2)C(=O)c2ccc(C)s2)cc1	-8.6	0.7	27.7	60.0*	30.8	0.4
SMILES	PostGolgi yeast	CYP2C19 activ	PostGolgi ctrl	CYP2C9 inh	CYP2C19 inh	CYP2C9 activ
COC(=O)C1CCN(C(=O)/C=C/c2ccc(OC)cc2)CC1	-3.0	0.6	-2.6	16.4	39.7	0.8
CCCN(CCO)Cc1ccc(Br)cc1	-3.1	0.9	10.0	-14.8	11.8	1.1
O=C(NCc1ccc2c(c1)OCO2)Oc1ccccc1	-0.2	0.3	3.1	13.2	73.9*	0.9
CCCCn1c2nc3ccccc3nc2c2c(=O)n(CCC)cnc21	3.4	0.8	14.3	24.6	16.0	0.8
Cc1nn(-c2ccccc2)c(=S)n1-c1ccccc1	-16.7	1.2	6.2	-22.8	-18.9	1.2
COc1cccc(S(=O)(=O)N2CCOCC2)c1	-9.1	0.6	-12.9	-17.3	42.5	1.2
c1csc(CCNc2ncnc3sc4c(c23)CCC4)c1	-1.2	0.1	82.2*	46.4	93.8*	0.5
N#Cc1c(-n2cccc2/C=N/O)sc2c1CCCC2	-5.3	0.6	9.5	-176.5	40.5	2.8*
COc1ccc(OC)c(S(=O)(=O)n2cnc3cc(C)c(C)cc32)c1	5.3	0	30.1*	86.8*	97.5*	0.1
O=C(N/N=C/c1c(Nc2cccc(C(F)(F)F)c2)nc2ccccn2c1=O)c1ccccc1	-2.3	0.8	0.8	10.5	19.3	0.9
C=C(C)Cn1c(SCC)nc2ccccc2c1=O	0.6	0.1	44.3*	34.8	87.5*	0.7
COc1cccc(Nc2c(F)c(OC)c(F)c(F)c2C(=O)O)c1	-3.5	1.1	-1.4	23.1	-9.1	0.8
CC1CN(C(=O)c2cnn3c(C(F)F)cc(-c4ccccc4)nc23)CC(C)O1 (configuration not stated)	4.0	0.7	1.8	18.0	25.6	0.8
NNC(=O)COc1ncn(-c2ccccc2)n1	-6.8	0.9	-1.1	5.7	7.7	0.9
O=c1[nH]c(SCc2ccccc2Cl)nc2c1cnn2-c1ccccc1	-13.3	1.1	41.6*	1.8	-6.3	1
O=C(C1CCCN(S(=O)(=O)c2cccs2)C1)N1CCN(C2CCCCC2)CC1 (configuration not stated)	2.3	0.9	-3.8	27.9	14.3	0.7
O=C(CCCn1c(=O)c2sccc2n(Cc2cc(=O)n3ccccc3n2)c1=O)NCc1ccco1	-1.1	0.8	-5.3	66.4*	15.9	0.3
